In all, about 310,000 compounds went through this assay and about 14,000 (4.5%) showed an effect of 50% or more. Effects have a minus sign here. The sample as a whole holds a higher share of strong results than the screen did.
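Also: peak tail current of the secondary pulse compared with the same well before compound.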

The target in this test is human ether-à-go-go-related gene (hERG) potassium channel (human, UniProt Q12809). The test is described as follows: primary screen, population patch clamp on CHO cells stably expressing hERG; higher = less effect of the substance.
Sequence of human ether-à-go-go-related gene (hERG) potassium channel (Q12809 whole entry, looked up): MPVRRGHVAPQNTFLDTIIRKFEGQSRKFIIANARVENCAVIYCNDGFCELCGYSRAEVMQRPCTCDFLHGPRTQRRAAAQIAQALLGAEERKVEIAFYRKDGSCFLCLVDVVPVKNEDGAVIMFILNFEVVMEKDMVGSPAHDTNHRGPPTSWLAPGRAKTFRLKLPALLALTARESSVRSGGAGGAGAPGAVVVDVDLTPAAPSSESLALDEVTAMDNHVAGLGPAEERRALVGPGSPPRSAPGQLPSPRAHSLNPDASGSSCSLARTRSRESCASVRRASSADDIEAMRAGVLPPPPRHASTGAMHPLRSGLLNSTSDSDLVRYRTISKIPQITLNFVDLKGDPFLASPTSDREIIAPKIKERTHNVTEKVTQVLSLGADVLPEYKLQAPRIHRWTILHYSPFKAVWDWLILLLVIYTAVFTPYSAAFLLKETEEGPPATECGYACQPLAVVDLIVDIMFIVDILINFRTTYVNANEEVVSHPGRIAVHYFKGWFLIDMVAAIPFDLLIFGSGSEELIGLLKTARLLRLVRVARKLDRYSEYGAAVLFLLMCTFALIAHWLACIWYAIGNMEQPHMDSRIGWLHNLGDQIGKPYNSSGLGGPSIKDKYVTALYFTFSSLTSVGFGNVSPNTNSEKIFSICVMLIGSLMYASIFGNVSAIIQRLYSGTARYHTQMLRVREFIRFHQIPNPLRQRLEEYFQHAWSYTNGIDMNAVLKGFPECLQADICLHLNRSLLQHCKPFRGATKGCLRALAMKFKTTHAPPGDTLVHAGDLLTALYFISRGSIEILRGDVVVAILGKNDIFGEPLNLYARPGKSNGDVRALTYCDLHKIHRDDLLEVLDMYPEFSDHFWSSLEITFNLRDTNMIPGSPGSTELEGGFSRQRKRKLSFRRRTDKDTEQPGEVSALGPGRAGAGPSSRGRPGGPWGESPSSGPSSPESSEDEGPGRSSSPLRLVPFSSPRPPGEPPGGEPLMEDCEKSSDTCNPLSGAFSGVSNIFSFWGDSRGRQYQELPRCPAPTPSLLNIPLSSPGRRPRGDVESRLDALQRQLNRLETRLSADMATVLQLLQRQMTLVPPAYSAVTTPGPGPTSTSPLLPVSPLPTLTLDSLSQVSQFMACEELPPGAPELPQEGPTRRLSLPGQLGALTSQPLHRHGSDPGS
In the case of `CCN1CCc2c(sc(NC(=O)CN3C(=O)c4ccccc4C3=O)c2C(N)=O)C1.Cl`, the “hERG current change (%, negative = inhibition) at 10uM” value came to -36.6%.
Consider `COCCn1c(SCC(=O)Nc2ccc(OC)cc2OC)nc2ccccc2c1=O`, for which the “hERG current change (%, negative = inhibition) at 10uM” value is recorded as 10.5%.
Take `CC(COc1ccccc1)N1CCC(CO)(CCc2ccccc2)CC1` (stereo not shown): the “hERG current change (%, negative = inhibition) at 10uM” value is -80.3%.
For `O=S(=O)(c1ccc(Cl)cc1)N1CCN(C2CCN(Cc3ccccc3)CC2)CC1` the value was -71.4%.
Turning to `CN(C)CCNC(=O)c1ccc2c(c1)N(Cc1ccc(F)cc1)CCS2`, the “hERG current change (%, negative = inhibition) at 10uM” value came out at -32.8%.
In the case of `CCCCCCCCOc1ccc(C(=O)O)cc1` it was 13.3%; in that of `COc1ccc(C)cc1S(=O)(=O)N(CC(=O)O)c1ccc(C)cc1`, 5.39%.
With `Cc1ccc(C(=O)CN(CCCC(N)=O)S(=O)(=O)c2ccc([N+](=O)[O-])cc2)cc1`, the “hERG current change (%, negative = inhibition) at 10uM” value is -66.7%.
On to `CC(=O)N1CN2CN(C(C)=O)CC(C(=O)c3ccccc3)(C2)C1`, for which the “hERG current change (%, negative = inhibition) at 10uM” value is listed as 11%.
As to `Cc1ccc(-c2noc(CCCN3C(=O)c4ccccc4C3=O)n2)cc1`, the “hERG current change (%, negative = inhibition) at 10uM” value is listed as 9.03%.
Take `Clc1ccc(CN(CC2CCCO2)C(c2cccs2)c2nnnn2C2CCCC2)cc1` (stereo not shown): the “hERG current change (%, negative = inhibition) at 10uM” value is given as 3.97%.
For `O=C(COc1ccc(Cl)cc1)N1CCCCC1` the value was -5.82%; for `O=C(NCCCN1CCCC1=O)C1CCN(S(=O)(=O)c2cccc(Cl)c2Cl)CC1`, -18.7%; for `COc1ccc(N2CCN(S(=O)(=O)c3ccc4c(c3)NC(=O)CC(=O)N4)CC2)cc1`, 13.2%.
As for `Cc1ccc2nc(SCc3ccc([N+](=O)[O-])cc3)nc(C)c2c1`, the “hERG current change (%, negative = inhibition) at 10uM” value is 0.901%.
As for `CN(C)C1=NCCN1CCc1cccc(F)c1`, the “hERG current change (%, negative = inhibition) at 10uM” value was -8.41%.
In the case of `CCN1CCN(C(=O)c2ccc3nc(-c4ccccc4)c(-c4ccccc4)nc3c2)CC1` it was -17.4%; in that of `Cc1cc(C)cc(N(CC(=O)N2CCOCC2)S(=O)(=O)c2ccccc2)c1`, -56.1%; in that of `CCOc1ccccc1N1CCN(Cc2ccc(OC)c(OC)c2OC)CC1`, -51.9%.
In the case of `Cc1ccc(CN2CC(C(=O)NCCC3=CCCCC3)CC2=O)cc1` (stereo not shown) it was -19.6%.
In the case of `CCN(CC)CCn1nc2c3c(cccc3c1=O)-c1ccccc1-2` it was -70.2%; in that of `O=C(CN1CCN(CC(=O)Nc2ccccn2)CC1)Nc1ccccn1`, -36%; in that of `COc1cc(CN2CCCC(CCC(=O)NCc3ccc(C)o3)C2)cc2c1OCO2` (stereo not shown), -59.9%.
Consider `Cc1ccc2c(c1)nnn2C1CCN(C(=O)C2CCCCC2)CC1`, for which the “hERG current change (%, negative = inhibition) at 10uM” value is given as -31.3%.
Take `CC(=O)Nc1cc(C(=O)N2CCCC2)ccc1Sc1ccc(C)cc1`: the “hERG current change (%, negative = inhibition) at 10uM” value is -30.5%.
Take `CCOc1cc(CN2CCN(Cc3ccc(C)o3)C(CCO)C2)ccc1OC` (stereo not shown): the “hERG current change (%, negative = inhibition) at 10uM” value is recorded as -3.33%.
In the case of `COc1ccc(CNS(=O)(=O)CCNC(=O)c2ccccc2)cc1` it was -4.36%.
For the compound `Cl.NC(N)=NC(=O)c1nc(Cl)c(N)nc1N.O`, the “hERG current change (%, negative = inhibition) at 10uM” value is recorded as -0.314%.
Turning to `O=C(O)c1ccc(NS(=O)(=O)c2ccc3c(c2)OCCCO3)cc1`, the “hERG current change (%, negative = inhibition) at 10uM” value is listed as 4.23%.
Consider `CCC1CCCCN1CCCNC(=O)c1ccc(CS(=O)(=O)c2ccc(Br)cc2)o1` (stereo not shown), for which the “hERG current change (%, negative = inhibition) at 10uM” value was -56.7%.
On to `CC(=O)NC1CC2CCCC(C1)N2CC(=O)Nc1ccccc1` (stereo not shown), for which the “hERG current change (%, negative = inhibition) at 10uM” value was 4.65%.
For the compound `Cc1cc(CNC(=O)Cn2cc([N+](=O)[O-])cn2)c2ccccc2n1`, the “hERG current change (%, negative = inhibition) at 10uM” value is reported as -11.5%.
For `Cc1nc(NC(=O)/C=C/c2ccccc2)sc1C(=O)Nc1ccccc1Cl` the value was 13.3%.
Turning to `Cn1c(SCC(=O)Nc2ccc(F)cc2)nnc1C1CC1`, the “hERG current change (%, negative = inhibition) at 10uM” value is given as 4.27%.
With `Cc1cccc(C(=O)OCCN2CCOCC2)c1.Cl`, the “hERG current change (%, negative = inhibition) at 10uM” value is listed as 12.3%.
For `CC(=O)Nc1ccc([N+](=O)[O-])cn1` the value was 24.4%.
On to `CN(Cc1ccccc1)S(=O)(=O)c1ccc(OCC(=O)NCc2cccnc2)cc1`, for which the “hERG current change (%, negative = inhibition) at 10uM” value is reported as 0.509%.
With `COc1cccc(-c2nnc(SCC(=O)NCc3ccc4c(c3)OCO4)n2Cc2ccco2)c1`, the “hERG current change (%, negative = inhibition) at 10uM” value is on record as -49.7%.
Turning to `OCC1(Cc2ccc(F)cc2)CCCN(CCc2ccccc2)C1` (stereo not shown), the “hERG current change (%, negative = inhibition) at 10uM” value was -45.5%.
As to `O=C(CCc1nnc2n(Cc3ccccc3)c(=O)c3ccccc3n12)NCCN1CCOCC1`, the “hERG current change (%, negative = inhibition) at 10uM” value was -1.06%.
As for `CNCC(O)COc1ccccc1` (stereo not shown), the “hERG current change (%, negative = inhibition) at 10uM” value is -5.69%.
As for `Cc1c(C(=O)N2CCN(c3ccccc3F)CC2)sc2nc(-c3ccccc3)cn12`, the “hERG current change (%, negative = inhibition) at 10uM” value is -14.1%.
On to `CCc1noc(C)c1C(=O)OCC(=O)N(CC)c1c(N)n(Cc2ccccc2)c(=O)[nH]c1=O`, for which the “hERG current change (%, negative = inhibition) at 10uM” value worked out at 10.9%.
As for `CCO[C@@H]1OC(C(=O)N2CCCCCCC2)=C[C@H](c2ccc(C(F)(F)F)cc2)[C@H]1CCCO`, the “hERG current change (%, negative = inhibition) at 10uM” value came out at -21.4%.
As for `Cc1noc(/C=C/c2cccs2)c1S(=O)(=O)N1CCC(C(=O)NCCCN2CCCC(C)C2)CC1` (stereo not shown), the “hERG current change (%, negative = inhibition) at 10uM” value came out at -44.5%.
For the compound `CCOc1ccccc1NC(=O)C(NCC1(N2CCCCC2)CCCCC1)c1ccccc1.O=C(O)C(=O)O` (stereo not shown), the “hERG current change (%, negative = inhibition) at 10uM” value is -70.9%.
As to `Cc1nnc(NC(=O)c2cc(-c3ccco3)nc3ccccc23)s1`, the “hERG current change (%, negative = inhibition) at 10uM” value is recorded as 2.18%.
Turning to `CCOc1ccc(-c2nnc(N3CCOCC3)c3ccccc23)cc1`, the “hERG current change (%, negative = inhibition) at 10uM” value is -69.6%.
With `Cc1ccc2c(c1)N(C(=O)CCC(=O)NCCCN1CC(C)CC(C)C1)CCO2` (stereo not shown), the “hERG current change (%, negative = inhibition) at 10uM” value is recorded as -56.2%.
On to `O=C(/C=C/c1ccccc1Cl)N1CCN(c2ncccn2)CC1`, for which the “hERG current change (%, negative = inhibition) at 10uM” value is listed as -32.4%.
Take `COc1ccc2sc(N(CCN(C)C)C(=O)c3cc(Cl)sc3Cl)nc2c1.Cl`: the “hERG current change (%, negative = inhibition) at 10uM” value is -0.167%.
On to `CN1CCN(C(=O)CN(C)S(=O)(=O)c2cc(Cl)ccc2Cl)CC1`, for which the “hERG current change (%, negative = inhibition) at 10uM” value is reported as 4.23%.
With `CN1CCN(C(=O)/C=C/c2ccc(Cl)c(Cl)c2)CC1`, the “hERG current change (%, negative = inhibition) at 10uM” value is -23%.
Consider `CC(Oc1ccc2oc(-c3ccccc3)c(C(=O)O)c2c1)C(=O)O` (stereo not shown), for which the “hERG current change (%, negative = inhibition) at 10uM” value is on record as 14.7%.
`CCN(CC)CCCNC(=O)c1cn(C)c2ccc(S(=O)(=O)N(C)C3CCCCC3)cc2c1=O`: the “hERG current change (%, negative = inhibition) at 10uM” value is recorded as -24.8%.
